Experimental data taken from article PMC12136788.
The full ranking holds about 5,800 sequences; the median of “enrichment r” is about 0.68, and the highest 2% start at about 11. These entries were drawn from the full list.

T1: UNK ZnF1-6 (called full-length) (human, UniProt Q9C0B0 30-357)
T1 sequence: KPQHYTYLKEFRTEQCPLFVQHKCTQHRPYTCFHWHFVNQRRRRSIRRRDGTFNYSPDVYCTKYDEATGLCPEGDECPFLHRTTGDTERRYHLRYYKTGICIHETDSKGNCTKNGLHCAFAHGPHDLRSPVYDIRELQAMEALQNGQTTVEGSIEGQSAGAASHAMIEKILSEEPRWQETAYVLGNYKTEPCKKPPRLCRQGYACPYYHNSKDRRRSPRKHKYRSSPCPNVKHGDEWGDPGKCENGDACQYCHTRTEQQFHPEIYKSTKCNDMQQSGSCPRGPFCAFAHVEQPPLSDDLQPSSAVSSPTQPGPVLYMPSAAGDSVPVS

B1: chr1:23091194:23091296:-|CDS|ENSG00000169641|unk|FALSE|unique (ssRNA)
RNA: GGGAGUUCUACAGUCCGACGAUCCUCCAGAAGGACCCAAAGUAGCCUCACUGUGUCAGAGGUGCUUACCCGUCGGAAUCGGGUAGGAGACACCAUCACUGUCGCAGCCUGGAACCACUCAGCAAGCAUGGUGAGUUCCAGCCUCAACAGAGGAUUGAGCAUCA
B2: ENSG00000160209:stop:overlap|stop_codon|ENSG00000160209|stop_codon|NA|stop_codon (ssRNA)
RNA: GGGAGUUCUACAGUCCGACGAUCCCUUGACCUCCUGGGCUGAAGCAAUCUUUCUGCCUCCACCUCCCGAGUGGCUGGGACUAUAGUUGUGCACCAGCACGCCCACCUCCUGCCCAGGGUUGUUACUGGGGUGGUCACGUGGGCCAACAGAGGAUUGAGCAUCA
B3: chr1:212100457:212100572:+|CDS|ENSG00000143476|unk|FALSE|unique (ssRNA)
RNA: GGGAGUUCUACAGUCCGACGAUCAGAAGAGGCUCUGUCUCCUCCGUCUCUCCCAAGCCACCUUCAUCUUUCAAGAUGUCGAUUAGAAACUGGGUGACCCGAACACCUUCCUCAUCACCACCCAUCACUCCACCUGCUUCGGAGCAACAGAGGAUUGAGCAUCA
B4: chr20:63196482:63196583:-|3pUTR|ENSG00000149658|msi1|total|mutant (ssRNA)
RNA: GGGAGUUCUACAGUCCGACGAUCUGAUUUUUGCCCAGAUGGAUCUGCAUUUAUUUGUACUUUUUCUAUGUAUUAUAAUCCUGCCGAAGUCACUAAUAAAGGAGUAUUUUUUUUGUCAGCUUAUCAAUCAGACUGAUCUAAUGUCAACAGAGGAUUGAGCAUCA
B5: chr16:55506527:55506628:+|3pUTR|ENSG00000087245|msi1|FALSE|unique (ssRNA)
RNA: GGGAGUUCUACAGUCCGACGAUCUAUCAGUUUUAAUGCUACUACUAACAAUGAACAGUAACAAUAAUAUCCCCCUCAAUUAAUAGAGUGCUUUCUAUGUGCAAGGCACUUUUCACGUGUCACCUAUUUUAACCUUUCCAACCACAACAGAGGAUUGAGCAUCA
B6: ENSG00000107863:be:win_4351|CDS|ENSG00000107863|bound_else_gene|NA|bound_elsewhere_windowed (ssRNA)
RNA: GGGAGUUCUACAGUCCGACGAUCCACAAUGAUACUAAAGAGGAGUCCAAAAAAGAAAGUGAGACACUGGGCAGAAAACAGAAGAUCAUCAUUGCCAAAGAAAACAGCACUAGGAAAGACCCCAGCACGACAAAAGAUGAAAAGCAACAGAGGAUUGAGCAUCA
B7: chr13:42886387:42888493:-|three_prime_utr|ENSG00000133106|control|control|control (ssRNA)
RNA: GGGAGUUCUACAGUCCGACGAUCCAUAUUUAAUCUCUACUGCCAGGGAAAUGCUACAUUAUUUUUCUAAUUGGAAGUAUAAUUAGAGUGAUGUUGGUAGGGUAGAAAAAGAGGGAGUCACUUGAUGCUUUCAGGUUAAUCAGACAACAGAGGAUUGAGCAUCA
B8: chr4:143221337:143221438:+|3pUTR|ENSG00000170185|unk|FALSE|unique (ssRNA)
RNA: GGGAGUUCUACAGUCCGACGAUCUUGAAAGGUAAUAGAUUUUCCAGAAGUAAAAUCUGAUGGUUCUAAAUCAAUCAAUGUGAUAGUUCAUUUUUAACUCUUAGAAGAAUUCAGAGGAAAUUAACCCAGCUAAGUAAAAAAUCUCAACAGAGGAUUGAGCAUCA
B9: chr1:46316673:46316776:+|3pUTR|ENSG00000173660|unk|FALSE|unique (ssRNA)
RNA: GGGAGUUCUACAGUCCGACGAUCUGUUUCUUAUUUGUGUAACUGUAAGUUCACAUGAACCUCAUGGGUUUGGCUUAGGCUGGUAGCUUCUAUGUAAUUCGCAAUGAUUCCAUCUAAAUAAAAGUUCUAUGAUCUGCAAACCUGCAACAGAGGAUUGAGCAUCA
B10: chrX:53645320:53645442:-|CDS|ENSG00000086758|unk|FALSE|unique (ssRNA)
RNA: GGGAGUUCUACAGUCCGACGAUCUUAUUGGCUUCCUCUGAUAUGCAAGUGGUGCUGGCAGUCCUCAAUCUCCUAUAUGUAUUUAGCAAAAGAUCAAACUACAUCACUCGUCUGGGAUCUGACAAGAGGACCCCGCUGCUAACUCAACAGAGGAUUGAGCAUCA
B11: chrX:101412715:101412817:+|CDS|ENSG00000126945|unk|total|mutant (ssRNA)
RNA: GGGAGUUCUACAGUCCGACGAUCGGGUAUGGAGGCUAUGAUGACUAUGGUGGCUAUAAUGAUGGAUAUGGCUUUGGGUCUGACCGAUUUGGAAGAGACCUCAAUUACUGUUUUUCAGGAAUGUCUGAUCACCGAUACGGAGAUCAACAGAGGAUUGAGCAUCA
B12: chr7:100033925:100034026:+|CDS|ENSG00000106261|msi1|total|mutant (ssRNA)
RNA: GGGAGUUCUACAGUCCGACGAUCCAGAGCUCGGACCUCACCAAGCAUCAGAGAAUUCACACGGGGGAGAAACCCUAUGAAUGCCGUGAAUGUGGAAAAGCUUUCAACCGAAACUCAUACCUGAUUUUGCAUCGGAGAAUUCACCAACAGAGGAUUGAGCAUCA
B13: chr12:123761472:123761573:+|3pUTR|ENSG00000185344|unk|total|mutant (ssRNA)
RNA: GGGAGUUCUACAGUCCGACGAUCAAUAAGGCAGUUUGAACGAACAGUCUUCCCACAGUCAGGCCAUUUUUGCUGAUUUGGUUCCGAAUUUUCAGAAAUACUCCGUACACUCCACCUGUUCUUUGAUGGGAAUAUCUAAGAAGGCAACAGAGGAUUGAGCAUCA
B14: chr20:2117184:2117286:+|CDS|ENSG00000125834|unk|FALSE|unique (ssRNA)
RNA: GGGAGUUCUACAGUCCGACGAUCGCUCCUGGGGACCUACAUUAAACAGGGGACUGAGAUCGUCCCUGUUGGUGAGGCGCUGCUAGAAAACCCAAAGAUGGAGUUGCACAUCCCCCAAAAACGCAGGACUUCCAUGUCUGAGGGCAACAGAGGAUUGAGCAUCA

target: T1, UNK ZnF1-6 (called full-length); test: nsRBNS (natural sequence RNA bind-n-seq); RBNS binding buffer (assumed for nsRBNS): 25 mM Tris pH 7.5, 150 mM KCl, 3 mM MgCl2, 0.01% Triton X-100, 500 ug/ml BSA, 20 U/ml SUPERase-In, 4 C; UNK is unkempt and MSI1 is Musashi-1; names of the RNAs are library labels; protein concentration not given here; high values mean tight binding

First: B1
Second: B2
The binding signal of the first is lower: 0.389 enrichment R for the first, 0.427 enrichment R for the second.

Going from B3 to B4, the binding signal falls from 0.772 enrichment R to 0.665 enrichment R.

Compared with B5, B6 is lower in binding signal: 0.763 enrichment R for the first, 0.687 enrichment R for the second.

First: B7
Second: B8
The binding signal of the first is lower: 0.481 enrichment R for the first, 0.783 enrichment R for the second.

First: B9
Second: B10
The binding signal of the first is lower: 0.574 enrichment R for the first, 0.899 enrichment R for the second.

Going from B11 to B12, the binding signal falls from 0.671 enrichment R to 0.595 enrichment R.

Going from B13 to B14, the binding signal rises from 0.271 enrichment R to 1.08 enrichment R.
